Six1-Eya2 blk: blocks human Six1 binding to Eya2; Q15475+O00167; AlphaScreen GST-Six1/His-Eya2 binding, biochemical; stronger effect = lower value; activity change, % (no concentration beside the values); hit rate 0.56% among 360,000; in the data active = activity change below about -65%; inconclusive = mostly about -30% to -63%; note: % is set by controls: 0 for no effect and ±100 for the full control effect
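AlphaScreen luminescence read after one hour at 37 °C in darkness. Pin-transferred compounds met GST-Six1 and His-Eya2 protein (5X stock 250 nM/500 nM) plus glutathione donor and Ni-chelate acceptor beads (5X, 50 ug/mL).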
MBNL1-CUG inh: blocks human MBNL1 binding to CUG repeat RNA; Q9NR56; TR-FRET MBNL1-His/biotin-(CUG)12 binding, 665/545 ratio; Potency, µM (top dose mostly 57.5 µM), for inactives: top-dose activity change, negative = inhibition, usual class: inhibitors; hit rate 0.036% among 280,000; active = well fitted inhibition curve with a large enough effect in the signal ratio, with a control signal flat, not every such curve was filed as active; inconclusive = small, poorly fitted or top-dose-only effect, or effect the other way, or a change in a side signal; inactive = no such curve, though single readings can be large or run the other way; the % refers to the signal ratio; note: potency is the fitted concentration of half-maximal effect; % is set by controls: 0 for no effect and ±100 for the full control effect
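TR-FRET readout: Ex 340 nm, 665/545 nm emission ratio, normalized to buffer-only (basal) and MBNL1-(CUG)12 controls. Complex of MBNL1-His with Biotin-(CUG)12, compounds 92 nM–58 uM, incubated 60 min at room temperature.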
Gal4-VP16 FLuc: Gal4-VP16 reporter inhibition counter-screen; Drosophila S2 Gal4-VP16 UAS-luciferase, luminescence, 20 h; hit rate 3.5% among 310,000; Potency, µM (doses to about 53.6 µM), for inactives: at the top dose activity, negative = inhibition, actives largely listed as inhibitors; AID 2546;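 note: Gal4-VP16 expression switched on by copper sulfate through the metallothionein promoter; potency is the fitted concentration of half-maximal effect; % is set by controls: 0 for no effect and ±100 for the full control effect; nearly all actives have a fitted effect of over 50% in size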
CBFb RUNX1 block: inhibitors of human CBF-beta and RUNX1 interaction | Q01196+Q13951 | AID 1477 | 230,000 tested, under 10 active | Potency, µM (doses to about 59.8 µM), for the others: at the highest dose activity, negative = inhibition, most hits filed as inhibitors | AlphaScreen CBFb-His/RUNX1-biotin binding, biochemical; note: % of control where 0% means no effect
Target sequence (Q01196 whole entry, looked up): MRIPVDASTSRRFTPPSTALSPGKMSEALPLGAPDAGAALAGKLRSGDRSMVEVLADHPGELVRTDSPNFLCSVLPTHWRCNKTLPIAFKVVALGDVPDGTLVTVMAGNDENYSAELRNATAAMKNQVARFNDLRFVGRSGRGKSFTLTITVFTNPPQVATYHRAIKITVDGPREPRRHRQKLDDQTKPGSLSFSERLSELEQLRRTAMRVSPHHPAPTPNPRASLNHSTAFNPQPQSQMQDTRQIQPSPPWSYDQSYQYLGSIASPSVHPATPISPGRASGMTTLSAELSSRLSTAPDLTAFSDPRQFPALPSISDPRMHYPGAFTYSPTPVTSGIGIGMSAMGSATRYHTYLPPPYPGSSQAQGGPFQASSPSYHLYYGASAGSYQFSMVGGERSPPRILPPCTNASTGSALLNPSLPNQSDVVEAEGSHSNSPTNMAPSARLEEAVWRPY
Target sequence (Q13951 whole entry, looked up): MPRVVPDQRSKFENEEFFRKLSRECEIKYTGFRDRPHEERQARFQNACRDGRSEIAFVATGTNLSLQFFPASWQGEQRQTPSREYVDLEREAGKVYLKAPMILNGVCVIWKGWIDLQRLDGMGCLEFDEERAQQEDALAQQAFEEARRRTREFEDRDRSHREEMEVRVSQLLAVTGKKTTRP
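Proteins preincubated together for 20 min at RT before compound addition; 15 min later, nickel and streptavidin beads were added and left 90 min prior to AlphaScreen measurement.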
RORgamma inh: blocks mouse ROR gamma transcriptional activity; AID 2551; hit rate 5.4% among 310,000; Potency, µM (top dose mostly 53.6 µM), for the others: top-dose activity change, negative = inhibition, hits mostly inhibitors; Drosophila S2 Gal4-RORgamma UAS-luciferase reporter, 20 h; note: potency is the fitted concentration of half-maximal effect; % is set by controls: 0 for no effect and ±100 for the full control effect; nearly all actives have a fitted effect of over 60% in size
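Read-out: Photinus luciferase luminescence; inhibitors lower reporter signal. Insect Schneider cells with Gal4-ROR gamma fusion under metallothionein promoter, UAS reporter; 700 uM final copper sulfate induction, 20 hr, ambient temperature.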
CtBP-E1A blk: blocks the CtBP interaction with E1A; AID 651724; hit rate 0.49% among 340,000; activity change, % (test concentration not listed); AlphaScreen GST-E1A/His-CtBP binding, 1536-well; stronger effect = lower value; in the data active = activity change below about -65%; inconclusive = mostly about -30% to -63%; note: % is set by controls: 0 for no effect and ±100 for the full control effect
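AlphaScreen with 125 nM GST-E1A and 125 nM His-CtBP (5X stocks) in Tris pH 8.0, 300 mM NaCl, BSA, Tween 20, TCEP. Compounds preincubated 2 h at 37 deg C, then glutathione donor/nickel acceptor beads added for 1 h at 37 deg C in dark.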
* = called active by the depositor; ? = inconclusive; · = not tested or not shown; ! = a repeat was not active; [ ] = remark or other dose. Rows were chosen to be rich in hits. Some 5.5% of all compounds tested hit in one or more screens of this group. Unless noted, calls come from the whole dose curve; as a rule, active = well fitted curve in the direction sought with a large enough effect; inconclusive = small, poorly fitted or top-dose-only effect, or another doubt; inactive = no such curve, though single readings can be large; an effect the other way counts as inactive or inconclusive.

SMILES	Six1-Eya2 blk	MBNL1-CUG inh	Gal4-VP16 FLuc	CBFb RUNX1 block	RORgamma inh	CtBP-E1A blk
Cc1nnc(Sc2nc3ccccc3o2)c2ccccc12	8.0	-10.1%	?	0.2%	?	3.1
CCOc1cccc(C(=O)NC(=S)Nc2ccc(Cl)cc2C(=O)O)c1	-2.5	?	3.55µM*	11.6%	7.08µM*	0.0
O=C(OCc1c(-c2ccccc2)ncc2ccccc12)c1ccc(Cl)cc1Cl	0.6	·	·	·	·	-8.1
Cc1nc(/C(N)=N/OC(=O)c2c(-c3ccccc3Cl)noc2C)cs1	2.0	1.6%	-27.4%	10.1%	25.2%	5.2
C=C1C(=O)[C@]23C[C@H]1CCC2[C@]1(C)CCC[C@@](C)(C(=O)O)C1C[C@@H]3O (some centres not stated)	-22.3	·	·	·	·	-2.9
COc1ccc(/C(C)=N/NC(=O)c2nnn(-c3nonc3N)c2CN(C)c2ccccc2)cc1	-1.9	-1.8%	?	·	?	7.5
CCCCCC(=O)Nc1cc(S(=O)(=O)O)cc2cc(S(=O)(=O)O)cc(O)c12	?	·	·	·	·	-9.5
COc1cccc(-c2csc(N3CCN(C(=O)Nc4ccccc4Cl)CC3)n2)c1	-8.9	4.7%	-4.7%	-11.7%	?	·
Cc1cc(C(=O)COC(=O)Cc2n[nH]c(=O)c3ccccc23)c(C)n1-c1ccc2c(c1)OCO2	-17.4	24.6%	17.8µM*	-24.5%	-18.9%	-12.1
CCc1ccc(NC(=S)N2CCCC(C(F)(F)F)C2)cc1 (configuration not stated)	-10.1	·	?	?	12.6µM*	-4.7
O=C1C=C(c2ccc(F)cc2OCc2ccccc2)C[C@@H](c2ccc(F)cc2)C1	27.6	·	·	·	·	0.0
Cc1ccc(/C=N/n2c(-c3ccccn3)n[nH]c2=S)o1	-20.7	·	3.4%	-26.5%	?	·
Cc1cccc(Nc2nc3c(s2)CCCC3)c1	?	·	-17.7%	-2.4%	-6.1%	21.8
C[C@H]1CN(S(=O)C(C)(C)C)[C@@H](CCO)/C1=C\c1ccccc1 (some centres not stated)	1.5	·	·	·	·	4.7
COc1cc(C(=O)NC(=S)NNC(=O)c2ccc3c(c2)OCO3)cc(OC)c1OC	-19.1	5.1%	3.7%	-22.0%	?	-6.3
CCOc1ccc(C2/C(=C(\O)c3ccc4c(c3)OCCO4)C(=O)C(=O)N2CCCn2ccnc2)cc1OC (configuration not stated)	3.1	4.4%	6.2%	·	-17.8%	1.2
O=c1c2ccccc2nc2n1CC/C2=C\N1CCN(c2ccc([N+](=O)[O-])cc2)CC1	-12.6	·	·	·	·	-12.2
O=C(CN1CCOCC1)N/N=C/c1cccc2ccccc12	1.1	?	1.5%	·	9.2%	1.0
COC(=O)c1ccc(COC(=O)c2cccn2C)o1	-9.1	-16.3%	38.2%	·	-17.9%	-4.9
O=[N+]([O-])c1c(Nc2ccccn2)cc(Cl)c2nonc12	-0.3	?	8.91µM*	-25.6%	12.6µM*	0.7
CCOc1ccc(C2NC(=O)C(C#N)=C(S)N2c2cccc(C)c2)cc1OC (configuration not stated)	-0.1	-0.3%	-10.5%	-1.7%	-33.9%	·
COc1ccc(/C(C)=N/Nc2cccc(C(=O)O)c2)cc1OC	-15.2	7.2%	-23.2%	6.3%	-2.6%	-0.6
FC(F)(F)c1cnc(NNC(=S)Nc2cccnc2)c(Cl)c1	-12.4	6.7%	?	-3.0%	12.6µM*	·
C=CCn1c(N)c(C(=O)NCC2CCCO2)c2nc3ccccc3nc21 (configuration not stated)	6.0	31.7%	?	?	12.6µM*	13.1
COc1ccc(C(=O)NC(=S)Nc2ccccc2N2CCOCC2)cc1Br	-20.2	-11.2%	6.31µM*	-23.3%	6.31µM*	-0.7
SMILES	Six1-Eya2 blk	MBNL1-CUG inh	Gal4-VP16 FLuc	CBFb RUNX1 block	RORgamma inh	CtBP-E1A blk
COc1ccc(/C=C/C(=O)Nc2ccc3nc4n(c(=O)c3c2)CCCC4)cc1	-11.9	14.0%	-16.7%	-2.0%	1.4%	-3.9
CS/C(N)=N/N=C/c1cc(Br)cc(Br)c1O	-18.9	-5.9%	2.51µM*	-4.1%	0.631µM*	·
O=C(NC(=S)N1CCOCC1)C12CCC3CC(CC(C3)C1)C2	-1.4	-12.8%	1.78µM*	-3.7%	1.26µM*	-17.4
CCc1nnc(NC(=O)CSc2ncc(-c3ccccc3)n2CC)s1	-10.9	1.6%	?	-15.8%	11.2µM*	-3.4
CSc1sc(-c2ccnc(=S)[nH]2)c(-c2ccccc2)c1C#N	-15.8	46.1%	7.0%	5.1%	-25.5%	-27.8
S=c1[nH]nc(COc2ccc(Cl)cc2)n1Cc1ccco1	16.3	-0.9%	?	-16.0%	3.16µM*	-10.0
C/C(CC(=O)Nc1ccc(N(C)C)cc1)=N\NC(=O)c1ccc(F)cc1	-22.9	9.9%	?	·	1.78µM*	-27.7
C/C(=N\NC(=O)c1nnn(-c2nonc2N)c1CN(C)c1ccccc1)c1ccccc1O	-10.2	-0.2%	3.98µM*	·	1.58µM*	-15.7
CCOc1ccc(NC(=O)CSc2nnnn2C2CC2)cc1S(=O)(=O)N1CCCC1	2.4	·	·	·	·	-4.6
COc1cccc(N2CCN(C(=S)Nc3ccccc3)CC2)c1	-2.9	-4.8%	?	·	-12.7%[1.91 µM]	0.3
O=C1C(Nc2ccccc2)=CC(=O)c2ncccc21	·	·	4.47µM*	?	3.16µM*	·
COc1cc(C(=O)Nc2cccc(-c3nc4cc(C)cc(C)c4o3)c2)cc(OC)c1OC	6.3	-2.1%	0.7%	-1.6%	3.7%	7.4
O=C(/C=C/c1ccco1)NC(=S)Nc1cccc(C(=O)O)c1	?	20.4%	-4.7%	·	-5.6%	-0.5
Fc1ccc(NCc2n[nH]c(=S)n2Cc2ccccc2)cc1	4.3	-10.2%	-18.8%	8.5%	4.47µM*	6.2
NS(=O)(=O)c1ccc(CNC(=S)NC2CCCC2)cc1	13.2	2.7%	-10.1%	2.7%	2.5%	1.1
COc1ccc(NC(=S)N(CCN2CCOCC2)Cc2ccccc2F)cc1	7.9	2.1%	7.4%	8.8%	?	-17.9
Cc1ccc(C(=O)O/N=C(\N)c2ccccc2)c(Cl)c1	4.1	-2.7%	8.91µM*	27.1%	4.47µM*	2.3
Cc1ccc(S(=O)(=O)N2CCCCC2)cc1NC(=O)Cn1cc(C(F)(F)F)ccc1=O	3.7	·	·	·	·	-1.4
NNC(=S)NCc1ccc2c(c1)OCO2	-2.2	-5.8%	8.91µM*	0.6%	7.94µM*	0.0
Cc1ccc(NC(=O)Cn2c(=O)oc3cc(S(=O)(=O)N4CCC(C)CC4)ccc32)cc1C	-7.1	-1.6%	20µM*	2.9%	2.9%	-2.7

From PubChem
